Screens as filed in PubChem.
Compounds with a hit are over-represented: about 5.7% of the library has one in this group of screens.
HepG2 tox – counter-screen for TGF-b inhibitors: cytotoxicity in HepG2 cells; HepG2 CAGA-GFP viability, ATP luminescence, 18 h; Potency, µM (titrated, usually from 46.1 µM), usual class: cytotoxic; 410,000 compounds, 0.76% hits; AID 588856
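HepG2 CAGA-GFP cells (1000/well, DMEM with 1% FBS) received compound, then TGF-beta at 500 pg/mL final, and were incubated 18 hours at 37 degrees C. Viability was read by CellTiter-Glo luminescence. Media-only wells were set as complete cell-killing and DMSO as no toxicity.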
S2 tox – viability counter-screen for ATXN expression inhibitors; S2 cells (HEK-293 line with an ATXN2-luciferase reporter) viability, CellTiter-Fluor protease fluorescence, 24 h; Potency, µM (titrated, usually from 56.7 µM), usual class: cytotoxic; 400,000 compounds, 0.49% hits; AID 651635; also: nearly all actives have a fitted effect of over 40% in size
ATXN2 expr inh – inhibitors of ATXN2 expression; AID 1745845; HEK-293 ATXN2-luciferase reporter, luminescence, 24 h; Potency, µM (series often up to 57 µM), most hits filed as inhibitors; 360,000 compounds, 0.72% hits; also: nearly all actives have a fitted effect of over 55% in size
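ATXN2-luciferase reporter cells (luciferase flanked by upstream and downstream ATXN2 gene portions) were treated 24 h at 37 °C with compounds at up to 57 uM. SteadyGlo luminescence gave expression; GF-AFC fluorescence gave viability.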
IL-1B inflam inh – inhibitors of inflammasome signaling (IL-1 beta secretion); activity change, % at 57.5 µM; AID 743279; THP-1 LPS/ATP IL-1B secretion, AlphaLISA, 16 h; stronger effect = lower value; 360,000 compounds, 4.7% hits; in the data active = activity change below about -50%; inconclusive = mostly about -30% to -49%
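THP-1 cells pretreated 1 hr with compounds (up to 57.5 uM final), then stimulated with LPS (250 ng/mL final) plus ATP (1.25 mM final); secreted IL-1B measured by AlphaLISA after 16 hr, decreased signal indicating inhibition.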
TGFb inhibitor – TGF-b pathway inhibition; AID 588855; 410,000 compounds, 1.2% hits; HepG2 CAGA-GFP TGF-b/SMAD3 reporter, GFP fluorescence, 18 h; TGF-beta stimulated, 500 pg/mL final; Potency, µM (series often up to 46.1 µM), most hits filed as inhibitors; also: nearly all actives have a fitted effect of over 65% in size
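GFP signal (ex488/em500-530) from TGF-beta-stimulated HEPG2 CAGA-GFP cells, 500 pg/mL final, 18 h at 37 degrees C in DMEM plus 1% FBS, normalized to unstimulated and DMSO-stimulated controls.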
A number is an active result; . = inactive; ? = inconclusive; / = no result shown; [ ] = remark or other dose. Unless noted, calls follow the shape of the dose curve; as a rule, active = well fitted curve in the direction sought with a large enough effect; inconclusive = small, poorly fitted or top-dose-only effect, or another doubt; inactive = no such curve, though single readings can be large; an effect the other way counts as inactive or inconclusive.

SMILES	HepG2 tox	S2 tox	ATXN2 expr inh	IL-1B inflam inh	TGFb inhibitor
CCc1ccc(Nc2cnn(C34CC5CC(CC(CC(=O)O)(C5)C3)C4)c(=O)c2Cl)cc1	.	.	.[11.3 µM]	-97.4	.
Oc1ccc2ccccc2c1N=Nc1ccccn1	.	/	?	.	.
Cc1ccc(NC(=O)CCn2nc(C)c(S(=O)(=O)N3CCCCC3)c2C)cc1Cl	.	/	/	/	?
COc1ccccc1OCCCCN1CCN(C(c2ccccc2)c2ccccc2)CC1	.	?	.	-80	?
O=C(Nc1ccncc1)Nc1ccc(Br)cc1Cl	.	.	.	-94	?
O=C(Cc1ccc(Cl)cc1)NCC(c1cccs1)S(=O)(=O)c1ccc(F)cc1 (centres undefined)	.	?	.	/	?
Cc1ccc(C(=O)CSc2nc(C)cc(SCc3nnc(-c4ccccc4)o3)n2)cc1	.	.	.	.	.
CN(C)c1ccc(N=Nc2ccc(S(=O)(=O)O)cc2)cc1	.	/	/	/	.
N#CNC(=Nc1ccccc1)SCc1ccc(C(=O)O)cc1	.	.	.	.	.
O=C(CN1C(=O)C2(OCCO2)c2cc(Br)ccc21)NO	.	?	.	-55	.
COc1cccc(CNC(=O)CN(c2ccc(C(C)C)cc2)S(=O)(=O)c2c(C)n[nH]c2C)c1	.	?	?	/	15.8µM
Cc1ccc(C(C)C)cc1OCC(=O)NC1CCCCCCC1	.	.	.	-57.4	?
O=C(CCN1CCOCC1)c1ccccc1	.	?	?	-72.2	?
COC(=O)c1cn(NC(=O)C2CCC(C)CC2)c(=O)c2ccccc12 (centres undefined)	.	.	.	.	.
CCOC(=O)N1CCN(C(=O)c2cc3c(-c4cccc(OC)c4)nn(C)c3s2)CC1	.	.	.	-67	.
O=C(N/N=C/c1cc(Cl)ccc1O)c1ccc(Br)cc1	.	.	4.5µM	.	.
COC(=O)c1ccc(NC(=O)CN(C)Cc2cccc(F)c2)cc1	.	.	.	-105	.
COC(=O)c1ccccc1NC(=O)Cc1nc(-c2ccc(OC)cc2)no1	18µM	/	/	/	?
CCc1nc(Sc2nnnn2-c2ccccc2)c2c3c(sc2n1)CCCC3	.	?	.	-81	.
CNc1c(Br)cc(C=O)cc1Br	.	/	/	/	.
COc1ccc(N2CCN(Cc3nc4scc(-c5cccs5)c4c(=O)[nH]3)CC2)cc1	.	?	.	-69.0	.
NC(=O)c1cccc2ccccc12	.	.	.	.	.
COc1cc(/C=N/N=C(/N)c2nonc2N)cc(Br)c1OCc1cccc(C)c1	.	.	.	.	?
COc1ccc(NC(=O)CC2C(=O)N(C)C(=S)N2CCc2ccccc2F)cc1 (centres undefined)	.	?	.[11.3 µM]	-79	.
Cc1ccc(SCc2c(C(=O)N/N=C/c3ccccc3)nnn2-c2nonc2N)cc1	.	.	.	-52.5	.
SMILES	HepG2 tox	S2 tox	ATXN2 expr inh	IL-1B inflam inh	TGFb inhibitor
CCOC(=O)[C@H]1[C@H]2COc3ccc(Br)cc3[C@@H]2N2C(=O)c3cc(F)c(F)cc3NC(=O)[C@@]12C	.	.	?	-52	.
COc1ccc(-c2nc3c(C(=O)NCCN(C)C)cccc3c3ccccc23)cc1	18µM	?	.	-100	.
O=C(C1CC1)N1CCC(c2nc(-c3ccc(S(=O)(=O)NCC4CCCO4)cc3)no2)CC1 (centres undefined)	.	.	.	.	?
CCCCCOc1ccc(CSCCNC(=S)Nc2ccccc2)cc1	.	.	.	.	.
Cc1ccc2c(c1)c1c(n2CC(O)Cn2ccnc2C)C(=O)CCC1 (centres undefined)	.	.	.	.	.
CCc1ccc(CNc2nc3nc(C)c(Cc4ccccc4)c(=O)n3[nH]2)cc1	.	.	.	/	.
COc1cc(C=NCc2ccccc2)ccc1O	.	.	/	.	.
Cc1ccc(-c2nn(-c3ccccc3)cc2/C=N/n2c(-c3cccs3)n[nH]c2=S)cc1	.	.	.	/	?
